# In PubChem BioAssay AID1745849 (National Center for Advancing Translational Sciences (NCATS), 2022):
# The campaign covered roughly 2,100 compounds. About 320 (15%) were called active. About 52% were inconclusive and are not listed. The list shows a part of the results. Unmarked numbers belong to inactive results. The call rests on the fitted dose curve; in most records, active means well fitted cell-killing curve with a large enough effect; inconclusive means small, poorly fitted or top-dose-only effect, or effect the other way; inactive means flat fitted curve, though single readings scatter.
# Experiment: Viability Counterscreen for CMV-Luciferase Assay of Inhibitors of ATXN expression; further: nearly all actives have a fitted effect of over 55% in size
# Conditions: HEK-293 CMV-luciferase cells viability, protease fluorescence, 24 h; activity change, negative = cytotoxicity: at the top concentration
# Outline: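 HEK-293 cells stably expressing a CMV-luciferase reporter were exposed to compounds at several concentrations for 24 hr at 37 degree C. Viability was read as Gly-Phe-AFC fluorescence (25 uM final, 30 min). SteadyGlo luminescence was then measured after 5 min.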
# On the % scale 0 is the no-effect control and ±100 the full control effect; potency means the concentration at half of the fitted maximal effect.
SMILES,"activity change, negative = cytotoxicity",Potency
CCCOc1ccc(C(=O)NC(=S)NNC(=O)c2c(-c3ccccc3)noc2C)cc1,-3.9%,–
CN(C)c1ccc(C(=O)N/N=C/c2cc(Br)cc(Br)c2O)cc1,5.98%,–
COc1cccc(C2CC(c3c(-c4ccccc4)c4cc(Cl)ccc4[nH]c3=O)=NN2S(C)(=O)=O)c1OC (stereo unspecified),-22.3%,–
CC(=O)C(C(C)=O)c1c(Cl)c(O)c(O)c2c(C(=O)c3ccccc3)coc12,–,7.08 µM (active)
COC(=O)c1ccccc1S(=O)(=O)NNC(=O)Nc1ccccc1,7.74%,–
O=C(Nc1ccc(NC(=O)c2ccc(Cl)cc2Cl)cc1)c1cccs1,-25.7% [at 57.5 µM],–
Cc1cc(C)c(C(=O)/C=C/c2ccc(C(C)C)cc2)c(=O)[nH]1,–,17.8 µM (active)
Cc1ccccc1C(=O)N/N=C/c1ccc([N+](=O)[O-])s1,–,22.4 µM (active)
Nc1ccn(C2OC(COP(=O)(O)O)C(O)C2O)c(=O)n1 (stereo unspecified),-18.6% [at 57.5 µM],–
O=C(CSc1nnnn1-c1ccccc1)Nc1nsc(-c2ccccc2)n1,6.34% [at 57.5 µM],–
Oc1ccc2ccccc2c1/C=C/c1ccc2c(Br)cc(Br)c(O)c2n1,12.1% [at 57.5 µM],–
CCCOc1ccc(C(=O)C(CN2CCOCC2)c2ccccc2)cc1 (stereo unspecified),–,25.1 µM (active)
CCCCC(=O)OCC(=O)C1(O)Cc2c(O)c3c(c(O)c2C(OC2CC(NC(=O)C(F)(F)F)C(O)C(C)O2)C1)C(=O)c1c(OC)cccc1C3=O (stereo unspecified),–,8.91 µM (active)
Cc1ccc(C(=O)N(C)CC(=O)Nc2ccc(Cl)c(C(F)(F)F)c2)cc1S(=O)(=O)N1CCCCC1,–,20 µM (active)
COc1ccc2c(-c3ccc(S(N)(=O)=O)cc3)c(-c3ccc(S(C)(=O)=O)cc3)sc2c1,-21.7% [at 57.5 µM],–
CN(C)CCNC(=O)c1cccc(-c2cnc3c(NC=O)cc(-c4cccc(C(F)(F)F)c4)cn23)c1,–,22.4 µM (active)
O=C(NNC(=O)c1cnccn1)c1ccc(Cl)c(Cl)c1,–,22.4 µM (active)
O=C(N/N=C/c1ccccc1O)/C(=C/c1ccccc1)CCO,-7.96%,–
CCCCNC(=NCc1cccc(C(F)(F)F)c1)Nc1ccccc1,-13.9%,–
Nc1ccn([C@@H]2O[C@H](CO)[C@@H](O)[C@@H]2O)c(=O)n1,-22.1%,–
O=C(Nc1cccc(Cl)c1)c1ccc2c(c1)SC1=NS(=O)(=O)CCN12,-19.6%,–
Cc1nc2ncnn2c(N2CCN(c3cccc(C(F)(F)F)c3)CC2)c1C,5.69%,–
CCOC(=O)C1CCN(c2cc3c(cc2NC(=O)c2ccccc2OCC)n(C)c(=O)n3C)CC1,-23.5% [at 57.5 µM],–
COc1ccc(S(=O)(=O)N(C)C)cc1NC(=O)C1CCN(c2ncnc3sc(C)c(C)c23)CC1,-27.6% [at 57.5 µM],–
CN(C)CCNc1ccc2ncn3c4ccc(O)cc4c(=O)c1c23,7.3%,–
CCN1CCN(c2ccc(Cl)cc2NC(=O)c2ccc(-n3nc(C)cc3C)cc2)CC1,-12.5% [at 57.5 µM],–

SMILES,"activity change, negative = cytotoxicity",Potency
O=C(Nc1ccc(N2CCOCC2)c(Cl)c1)c1c(F)c(F)c(F)c(F)c1F,5.69%,–
COc1ccc(-c2n(CC(=O)OC3CC(C)CCC3C(C)C)c3ccccc3[n+]2C)cc1 (stereo unspecified),–,7.94 µM (active)
CC(C)NC1CCC(Nc2ccnc3cc(Cl)ccc23)CC1 (stereo unspecified),–,15.8 µM (active)
COc1ccc(Nc2oc(COc3ccccc3OC)nc2C#N)cc1,-11.6%,–
COc1ccc(N(CC(=O)N2CCN(c3ccc(Cl)cc3)CC2)S(=O)(=O)c2c(C)n[nH]c2C)cc1,1.04%,–
CCc1sc(C(=O)Nc2nc(-c3ccccn3)cs2)cc1C,–,11.2 µM (active)
Cc1ccc(/C=C2/CNC/C(=C/c3ccc(C)cc3)C2=O)cc1,–,8.91 µM (active)
COc1ccc(-c2nc(CN3CCN(c4ncnc5ccccc45)CC3)c(C)o2)c(OC)c1,-25.7%,–
Cc1nc(-c2c(C(F)(F)F)noc2-c2ccc(O)cc2O)cs1,-5.74% [at 57.5 µM],–
O=C(Nc1ccc(N2CCN(C(=O)c3ccco3)CC2)c(Cl)c1)c1cccs1,–,28.2 µM (active)
CN(C)CCNc1ncnc2c1sc1nc(N3CCOCC3)c3c(c12)CC(C)(C)SC3,–,17.8 µM (active)
O=C(Nc1ccc2c(c1)CCC2)C1CCN(c2c3c(nc4ncnn24)CCC3)CC1,-4.4% [at 57.5 µM],–
CCOC(=O)/C=C/C(=O)Nc1ccc(Oc2ccccc2)cc1,-13.1%,–
CCn1c2ccccc2c2cc(/C=N/n3cnnc3)ccc21,-23.3%,–
C/C(=N\NC(=O)c1cc(C2CC2)nc2ccccc12)c1ccc(O)cc1O,8.57% [at 57.5 µM],–
COc1ccc(Cl)cc1S(=O)(=O)N1CCN(C(=O)c2n[nH]c(=O)c3ccccc23)CC1,-12.8%,–
O=C(Nc1cccnc1)C1Cc2c(-c3ccc4c(c3)OCO4)ccnc2O1 (stereo unspecified),-12.2%,–
CC1CCN(C(=O)c2cc3nc(-c4ccccc4)cc(-c4ccccc4)n3n2)CC1,26.5%,–
COc1cccc(OC)c1C(=O)OCC(=O)NC(=O)NCc1ccccc1,2.4%,–
Cc1ccsc1/C=C/C1=Cc2c(sc(NC(=O)CSc3n[nH]c(N)n3)c2C#N)C(C)(C)C1,2.76% [at 57.5 µM],–
CC1(C)Cc2c(c(-c3ccco3)nc3sc4c(NCCN5CCOCC5)ncnc4c23)CO1,-20.2% [at 57.5 µM],–
O=C(NC(=S)N1CCN(c2ccc(F)cc2)CC1)c1cccs1,-10.7%,–
Cc1c(C(=O)Nc2nccs2)sc2nc(-c3cccs3)cc(C(F)(F)F)c12,-21.8%,–
OC(c1cc(-c2cccc(Cl)c2)nc2ccccc12)C1CCCCN1 (stereo unspecified),–,17.8 µM (active)
Cc1onc(-c2c(F)cccc2Cl)c1C(=O)Nc1nnc(C(F)(F)F)s1,-23.3%,–
